AMA1 RON2 block: AMA1-RON2 (P. falciparum) interaction inhibition; AlphaScreen AMA1-biotinylated RON2 peptide binding; Potency, µM (series often up to 58.2 µM), for inactives: top-dose activity change, negative = inhibition, usual class: inhibitors; 360,000 compounds, 0.2% hits;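 further: potency means the concentration at half of the fitted maximal effect; 0% = vehicle wells and -100% = peptide control; nearly all actives have a fitted effect of over 45% in size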
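AMA1 (3D7) with his tag at 25 nM final met compounds first, then biotinylated RON2 peptide at 25 nM; detection used donor plus acceptor beads, 10 µg/mL apiece, read by AlphaScreen after 30 min at room temperature.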
Shiga toxin inh: inhibitors of Shiga toxin in Vero cells; Vero cells, Shiga toxin protein synthesis inhibition reporter; AID 2315; inhibition, % at 38.7 µM; 290,000 compounds, 9.2% hits; in the data active means inhibition mostly above about 28%, no sharp cut-off; inactive means mostly below about 43%; further: 0% is about no effect
Pf growth 48h: P. falciparum growth inhibition at 48 hours (one generation). P. falciparum luciferase growth in erythrocytes, 48 h. Potency, µM (series often up to 28.7 µM), for inactives: at the highest dose activity change, negative = inhibition, usual class: inhibitors. 310,000 compounds, 5.9% hits; further: potency means the concentration at half of the fitted maximal effect; on the % scale 0 is the no-effect control and ±100 the full control effect
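A one-generation exposure of luciferase-tagged malaria parasites in RPMI 1640/Albumax erythrocyte culture, 37 C and 5% CO2. Inhibition is inferred from decreased luminescence after adding detection reagent.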
HCV inh: inhibitors of hepatitis C virus infection; Huh7.5.1 HCVcc-Cre infection, luciferase reporter, 44 h; Potency, µM (top dose mostly 41.8 µM), inactives show at the highest dose activity change, negative = inhibition, most hits filed as inhibitors; 340,000 compounds, 3.4% hits; further: potency means the concentration at half of the fitted maximal effect; on the % scale 0 is the no-effect control and ±100 the full control effect
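Compounds are dispensed onto cells plated 4 h earlier at 1,000 per well, with HCVcc-Cre virus (about 0.5 moi) added next. Following 44 h of culture, luminescent signal is measured for 15 sec after 15 min with substrate at room temperature.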
CHX counter: affects cycloheximide protein synthesis inhibition readout, counter-screen. cell reporter, cycloheximide protein synthesis inhibition counterscreen. max response, %. 300,000 compounds, 12% hits; in the data active means max response mostly above about 13%, no sharp cut-off; inactive means mostly below about 14%; further: read at 38.3 µM for the half of the compounds with a filed dose; 0% is about no effect
Pf growth 96h: inhibits malaria parasite growth, 96 h; 320,000 compounds, 6.9% hits; Potency, µM (titrated, usually from 28.7 µM), without a hit: at the highest dose activity change, negative = inhibition, most hits filed as inhibitors; P. falciparum luciferase reporter growth, 96 h; further: potency means the concentration at half of the fitted maximal effect; on the % scale 0 is the no-effect control and ±100 the full control effect
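Parasite growth measured via integrated firefly luciferase reporter in P. falciparum. Infected erythrocytes at 2% hematocrit, 0.05% parasitemia final were treated 96 hours at 37 C under 5% CO2, and luminescence was read.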
* = called active by the depositor; ? = inconclusive; . = no result given; [ ] = dose if it differs, or a comment. This is a sample that favours compounds with a hit; in the whole collection about 21% have one here. Unless noted, the call rests on the fitted dose curve; in most records, active means well fitted curve in the direction sought with a large enough effect; inconclusive means small, poorly fitted or top-dose-only effect, or another doubt; inactive means no such curve, though single readings can be large; an effect the other way counts as inactive or inconclusive.

SMILES | AMA1 RON2 block | Shiga toxin inh | Pf growth 48h | HCV inh | CHX counter | Pf growth 96h
Cc1cc(C(=O)Nc2ccccn2)no1 | 0% | 44* | 120% | 11% | 23* | 15%
CCCn1c(NC(=O)c2ccc(Cl)c(S(=O)(=O)N3CCCC3)c2)nc2ccccc21 | 81% | -2 | 5.9µM* | 2.5µM* | -2 | 5.2µM*
N#Cc1ccsc1NC(=O)C1CCN(C(=O)c2ccc(Cl)cc2)CC1 | -12% | . | -7% | -13% | . | -14%
O=C(Cn1c(=O)oc2cc(S(=O)(=O)N3CCCC3)ccc21)N1CCN(c2ccccn2)CC1 | -5% | -8 | -7% | ? | -2 | 12µM*
Brc1ccc(-c2nc(-c3ccncc3)no2)o1 | 13% | 64* | 114% | 4% | 24* | ?
CSc1nn2c(C(F)(F)F)cc(C(F)(F)F)nc2c1C(N)=O | -8% | -6 | ? | -10% | 0 | ?
Cc1cc(C)cc(NC(=O)Nc2ccccc2N2CCCCC2)c1 | 3% | 13 | ? | ? | 2 | ?
Cc1nn(CC2CC2)c(=O)n1-c1ccc(Oc2ccccc2)cc1 | -1% | 1 | -24% | ? | 8 | 26%[5.75 µM]
COc1ccc(-c2noc(-c3ccccc3C(=O)NCc3ccco3)n2)cc1OC | -2% | 2 | -26% | 5.6µM* | 8 | 152%
C=C1c2cccc(C(F)(F)F)c2O[C@H](C(=O)OCC)[C@H]1OC | 4% | . | . | 5% | . | .
Cn1c(C(=O)NCc2ccccn2)cc2c(=O)n3ccccc3nc21 | 2% | 58* | 199% | -3% | 29* | ?
CCCc1ccc(C(O)c2ncc(-c3ccccc3F)[nH]2)cc1 (centres undefined) | -7% | . | . | . | . | .
O=C(CSc1nnc(C2COc3ccccc3O2)o1)N1CCCC1 (centres undefined) | -9% | 52* | ? | 13% | 47* | ?
CC1=CCC2COC(c3ccc[n+](Cc4ccccc4)c3)C1C2 (centres undefined) | 9% | -8 | 1.5µM* | 5% | -3 | -24%
NCC1CCC(N)C(O[C@@H]2C(O)[C@H](O[C@H]3OC(CO)C(O)C(N)C3O)[C@@H](N)C[C@H]2N)O1 (some centres undefined) | . | . | -13% | . | . | ?
O=C(c1cc(COc2ccc(F)c(F)c2)on1)N1CCN(C/C=C/c2ccccc2)CC1 | 5% | 45* | ? | ? | 37* | -8%
COc1ccc(N2C3=[N+](CC2(C)O)c2ccccc2CC3)cc1 (centres undefined) | -8% | 12 | 15% | -16% | 22* | .
CCOc1ccc(NC(=S)N2CCn3c(nc4ccccc43)C2)cc1 | . | 2 | 293% | . | 16 | 45%
CC1(C)CC(=O)C(CSC(=O)c2ccccc2)C(=O)C1 | 3% | . | . | . | . | .
CC1CC1C(=O)N1CCN(S(=O)(=O)c2cc(C(F)(F)F)cc(C(F)(F)F)c2)CC1 (centres undefined) | -6% | . | ? | ? | . | ?
COc1ccc(OC)c2[nH]c(=O)c(CCNC(=O)c3cc4ccccc4o3)cc12 | -5% | -8 | 8.3µM* | ? | 1 | 5.2µM*
Cn1c(-c2ccc3c(c2)OCO3)cnc1NCc1ccccc1Cl | ? | 73* | -4% | ? | 33* | 49%
O=C(CCn1c(=O)oc2ccccc21)N1CCC2(CC1)OCCO2 | 5% | 19 | -7% | -11% | 14* | 4%
Clc1cccc(-c2nc3c4ccccc4ccn3c2Cc2ccsc2)c1 | 69% | . | . | . | . | .
Cc1ccc(S(=O)(=O)N2[C@H](CC(=O)Oc3ccccc3)OC[C@@H]2C(C)C)cc1 | -6% | . | . | . | . | .

High-throughput results deposited in PubChem BioAssay by National Center for Advancing Translational Sciences (NCATS).
